Common to all, as to type: functional
Assay [1] has as its target Solute carrier family 2, facilitated glucose transporter member 1 (Homo sapiens) (UniProt P11166). In words: ST_JUDE_LEISH: Cytotoxicity at 2uM final concentration against transgenic Leishmania Mexicana promastigotes LmGLUT1 that are glucose transport deficient and complemented with the human glucose transporter GLUT1. Activity is measured by DNA content using SYBR green in vitro.

The target of assay [2] is Hexose transporter 1 (Plasmodium falciparum) (UniProt O97467). Kind of assay: ST_JUDE_LEISH: Cytotoxicity at 2uM final concentration against transgenic Leishmania Mexicana promastigotes LmPfHT that are glucose transport deficient and complemented with the Plasmodium falciparum hexose transporter. Activity is measured by DNA content using SYBR green in vitro.
The target of assay [3] is Glucose transporter (Leishmania mexicana) (UniProt O61059). Kind of assay: ST_JUDE_LEISH: Cytotoxicity at 2uM final concentration against transgenic Leishmania Mexicana promastigotes LmGT2 that are glucose transport deficient and complemented with the L. Mexicana glucose transporter 2. Activity is measured by DNA content using SYBR green in vitro.

Here are results for 13 molecules from ChEMBL document CHEMBL3433997, “St. Jude Leishmania screening dataset” (2016).

The inhibition is the change of the read-out against control, counted positive when it falls.

Chain of Solute carrier family 2, facilitated glucose transporter member 1 (Homo sapiens) (P11166 whole entry): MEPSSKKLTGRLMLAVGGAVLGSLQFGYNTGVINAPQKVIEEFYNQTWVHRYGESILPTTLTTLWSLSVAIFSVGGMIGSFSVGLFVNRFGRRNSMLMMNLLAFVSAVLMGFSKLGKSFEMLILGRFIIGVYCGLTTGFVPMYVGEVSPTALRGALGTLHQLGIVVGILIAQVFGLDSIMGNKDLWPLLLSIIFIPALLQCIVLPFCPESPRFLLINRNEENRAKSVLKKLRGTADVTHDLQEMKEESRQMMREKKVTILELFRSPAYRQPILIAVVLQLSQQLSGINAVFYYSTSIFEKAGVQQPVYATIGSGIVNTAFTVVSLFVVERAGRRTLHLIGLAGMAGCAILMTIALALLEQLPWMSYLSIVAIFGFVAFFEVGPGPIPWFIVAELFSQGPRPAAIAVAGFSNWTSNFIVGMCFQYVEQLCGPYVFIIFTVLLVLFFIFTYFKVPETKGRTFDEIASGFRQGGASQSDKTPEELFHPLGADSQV

For `CCC(C)(C)c1ccc2nc(N)nc(N)c2c1C`, the inhibition in assay [1] came out at 74.5%; in assay [2], 76.4%; in assay [3], 61.7%.
Taken in the same sequence, the figures for `Cc1ccc(NC(=O)c2ccc(CN3CCCN(Cc4cccc(O)c4)CC3)cc2)cc1` were -1.8%, -0.37% and 1.37%.
Turning to `Cc1nc2ccc(Nc3nccc(-c4c(-c5cccc(NC(=O)c6c(F)cccc6F)c5)nn5ccccc45)n3)cc2nc1C`, the inhibition in assay [1] was 2.58%; in assay [2], 4.37%; in assay [3] it was -1.39%.
The like results for `COc1ccc(C=NNc2nc(O)cc(-c3ccccc3)n2)cc1OC` were, in that order, 1.33%, -1.28% and -1.28%.
Taken in the same sequence, the figures for `Nc1nc(N)c2c(ccc3c2ccn3CCCC2CCCNC2)n1` (centres undefined) were 0.22%, -0.13% and 1.44%.
The like results for `CC(C)c1ccc(NC(=O)Nc2ccc(Cn3ncc(N4CCCNCC4)c(Cl)c3=O)cc2)cc1` were, in that order, 1.52%, 1.29% and -0.56%.
Consider `OC1CCC(Nc2ccc3ncc(-c4ccc(Cl)cc4)n3n2)CC1` (centres undefined), for which the inhibition in assay [1] amounted to 8.13%; in assay [2], 3.98%; in assay [3], 4.08%.
Taken in the same sequence, the figures for `O=S(=O)(Nc1ccc(CCN2CCC(N3CCCCC3)CC2)cc1)c1ccccc1C(F)(F)F` were 13.5%, 13.4% and 11.3%.
Taken in the same sequence, the figures for `CNCc1ccc(CN(C)c2nc(N)c3cc(OC)c(OC)cc3n2)cc1` were 4.8%, 5.4% and 6.34%.
The like results for `O=C(NC1CCC(CCN2CCc3ccc(-c4cnccn4)cc3CC2)CC1)c1cccc(-n2cccn2)c1` (centres undefined) were, in that order, 10.2%, 7.38% and 8.56%.
As for `CCN1CCN(c2cc(C)c3cc(NC(=O)c4ccc([N+](=O)[O-])c(C)c4)ccc3n2)CC1`, the inhibition was 3.68% in assay [1], 5.06% in assay [2] and 7.26% in assay [3].
The like results for `O=C(Nc1ccc2c(c1)CCC2)N[C@H]1CCN(Cc2ccc(OCCCN3CCCCC3)cc2)C1` were, in that order, 1.25%, 2.37% and 2.47%.
`N#Cc1ccc(-c2ccc(C(=O)NCCCCN3CCC(c4ccncc4)CC3)cc2)cc1`: the inhibition in assay [1] was 1.06%; in assay [2], 1.16%; in assay [3], 2.75%.
